Results on 13 molecules are retold here after PubChem BioAssay (NCI).

About 83,000 compounds went through this panel and 20% of them were active in at least one assay; those are over-represented in the sample as a whole.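 Single-dose data. Exposure time 48 hours. Values below 10 considered active.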 Values without a mark were called inactive. Activity calls are given as the source filed them.

The test system of this assay is MDA-MB-468 breast. Briefly: NCI-60 one-dose screen, 48 h (100 = growth as untreated, 0 = no growth, -100 = all killed). To be noted: 10 µM unless noted.
In the case of `COC(=O)c1c(C)nc(C)c2c1C(=O)C(Br)=C(NCCN1CCOCC1)C2=O`, the growth was 83.4%.

Consider `COc1cc(N=Cc2sc(Nc3nccs3)nc2O)cc(OC)c1OC`, for which the growth was 84.8%.

Take `CCCC(=O)Oc1ccc(/C(=C(\C)c2ccccc2)c2ccc(OCCN(CC)CC)cc2)cc1`: the growth is 62.4%. The result for `C=C(C)[C@@H]1CC[C@]2(C(=O)NC(COC(=O)C(Cl)Cl)(COC(=O)C(Cl)Cl)COC(=O)C(Cl)Cl)CC[C@]3(C)[C@H](CC[C@@H]4[C@@]5(C)CC[C@H](OC(C)=O)C(C)(C)[C@@H]5CC[C@]43C)[C@@H]12` reads 61.7%; that for `CCOc1ccc(/C=C/C=N/NC(N)=S)cc1`, 80.2%; that for `CCC(C)C1CCC(O)CC1` (stereo not drawn), 101%. To `O=c1oc2ccccc2cc1-c1nn(-c2ccccc2)cc1/C=N/Nc1nc(-c2ccccc2)c(N=Nc2ccccc2)s1` belongs 48.5%. For `COc1ccc2nc3cc([N+](=O)[O-])ccc3c(NNc3ccccc3)c2c1`, the growth is 58.3%. `O=C(/C(Br)=C/c1ccccc1)c1ccccc1`: the growth is -31.9% (active). The result for `O=C(C=P(c1ccccc1)(c1ccccc1)c1ccccc1)c1ccc(Br)cc1` reads 92%.

For the molecule `CSC1=Nc2c(c(C)c(-c3ccccc3)n2CCCN2CCCCC2)C2=NC(=O)C[C@H](C)N12`, the growth is -18.6% (active).

With `CCn1cc(C(=O)O)c(=O)c2cc(F)c(N3CCN(CC(=O)Nc4ccccc4)C(C)C3)c(F)c21` (stereo not drawn), the growth is 92.6%.

Consider `Cc1nc(Nc2nc3ccccc3o2)nc(-c2cccc([N+](=O)[O-])c2)c1C(=O)Nc1ccc(F)c(Cl)c1`, for which the growth was -2.01% (active).
